Source: publication PMC4336329 (PLoS ONE, 2015)
Among all 310,000 compounds or so, about 14,000 (4.5%) showed an effect of 50% or more. Effects have a minus sign here. The list comes from a sample in which strong results are over-represented; it also holds similar structures and randomly drawn compounds.

The compounds below were run against human ether-à-go-go-related gene (hERG) potassium channel (human, UniProt Q12809) (assay: primary screen, population patch clamp on CHO cells stably expressing hERG; higher = less effect of the substance).
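Further: peak tail current of the secondary pulse compared with the same well before compound.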

human ether-à-go-go-related gene (hERG) potassium channel, sequence (Q12809 whole entry, looked up): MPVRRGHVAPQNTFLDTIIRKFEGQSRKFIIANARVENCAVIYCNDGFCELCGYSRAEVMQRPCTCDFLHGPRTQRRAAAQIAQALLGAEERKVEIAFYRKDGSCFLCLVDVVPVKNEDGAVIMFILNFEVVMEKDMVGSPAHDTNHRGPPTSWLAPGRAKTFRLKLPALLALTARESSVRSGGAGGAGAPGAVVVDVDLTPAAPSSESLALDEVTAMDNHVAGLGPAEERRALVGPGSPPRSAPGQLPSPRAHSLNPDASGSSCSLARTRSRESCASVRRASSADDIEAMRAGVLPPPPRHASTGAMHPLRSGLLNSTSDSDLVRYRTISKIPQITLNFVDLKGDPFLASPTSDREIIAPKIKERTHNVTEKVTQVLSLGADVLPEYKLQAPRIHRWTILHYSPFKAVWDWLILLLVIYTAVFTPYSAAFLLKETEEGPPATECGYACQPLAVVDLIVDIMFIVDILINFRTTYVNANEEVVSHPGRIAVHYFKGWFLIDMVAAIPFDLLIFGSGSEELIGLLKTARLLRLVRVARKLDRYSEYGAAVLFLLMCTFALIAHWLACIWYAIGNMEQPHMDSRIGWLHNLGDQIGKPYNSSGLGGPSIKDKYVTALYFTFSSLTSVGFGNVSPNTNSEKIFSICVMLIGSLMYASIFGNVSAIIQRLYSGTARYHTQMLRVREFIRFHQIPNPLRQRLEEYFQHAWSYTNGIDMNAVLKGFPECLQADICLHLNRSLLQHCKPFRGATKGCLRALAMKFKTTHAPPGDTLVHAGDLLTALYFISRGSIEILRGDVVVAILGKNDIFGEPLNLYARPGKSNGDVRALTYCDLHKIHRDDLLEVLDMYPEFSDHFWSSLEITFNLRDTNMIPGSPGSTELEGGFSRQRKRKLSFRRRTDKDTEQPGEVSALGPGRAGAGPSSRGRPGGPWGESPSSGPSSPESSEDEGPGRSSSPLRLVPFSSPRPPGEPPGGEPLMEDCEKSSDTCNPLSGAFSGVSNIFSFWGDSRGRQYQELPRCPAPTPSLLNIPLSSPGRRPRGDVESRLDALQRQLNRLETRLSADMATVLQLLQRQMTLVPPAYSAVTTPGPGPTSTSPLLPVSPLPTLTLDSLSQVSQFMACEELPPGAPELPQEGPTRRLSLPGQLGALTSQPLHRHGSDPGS

Row | Compound | hERG current change (%, negative = inhibition) at 10uM [%]
1 | CCN(Cc1ccncc1)Cc1ccc(Br)cc1.O=C(O)C(=O)O | -5.38
2 | Cc1c(NC(=O)C(C)OC(=O)CNC(=O)c2ccc(C(C)(C)C)cc2)c(=O)n(-c2ccccc2)n1C (stereo not shown) | 13.2
3 | CC1(C)Cc2c(C#N)c(N3CCOCC3)nc(-c3ccccc3)c2CO1 | -12.1
4 | O=S(=O)(NC1=NCCC1)c1cccc(NS(=O)(=O)c2ccc(OC(F)(F)F)cc2)c1 | 1.71
5 | COc1ccc([C@@H](C)NC(=O)c2ccc3oc(C(C)C)nc3c2)cc1 | 26.1
6 | COc1cc(CNCCCN2CCOCC2)ccc1OCC(=O)Nc1cccc(C(F)(F)F)c1.Cl | -56.6
7 | CCC(c1nnnn1Cc1ccco1)N1CCN(C(=O)c2ccco2)CC1.Cl (stereo not shown) | -20.6
8 | CCOc1ccc2c(c1)N(C(=O)CN1C(=O)CCC1=O)C(C)(C)C=C2C | -22.8
9 | COc1ccc(C2=NS(=O)(=O)N(C)C(C(=O)NCc3ccc(F)cc3)=C2)cc1OC | -59
10 | O=C(Nc1ccc(Br)cn1)c1cccc2ccccc12 | 12.2
11 | COc1cccc(NC(=O)c2cccc(OC)c2OC)c1 | -0.56
12 | CCCCCc1c(C)nc(NCc2ccccc2)[nH]c1=O | -4.44
13 | Cc1ccc(CNC(=O)CCC2CCCN(Cc3cccc4cccnc34)C2)o1 (stereo not shown) | -66
14 | Nc1ccc2c(c1)-c1ccccc1S(=O)(=O)N2 | 11.1
15 | Cc1cc(O)c(C(C)C)cc1NC(=O)c1cccc(Cl)c1 | -13.4
16 | COc1cc2c(cc1OC)C(c1ccccc1)N(C(=O)c1ccccc1)CC2 (stereo not shown) | -13.1
17 | CC(=O)c1ccc(Sc2nnc(C)s2)c([N+](=O)[O-])c1 | 1.07
18 | COCCNc1c([N+](=O)[O-])c(=O)n(-c2ccccc2)c2ccccc12 | -25.2
19 | COC(=O)c1ccc(CN2CCCC(CNC(=O)Cc3ccc(OC)cc3)C2)cc1 (stereo not shown) | -14.7
20 | COCCN1Cc2cccc(C(=O)Nc3ccc4c(c3)OCCO4)c2C1=O | -5.24
21 | CCCn1cc(CN2CCC(C(=O)Nc3cccc(-c4cscn4)c3)CC2)c(C)n1 | -45.3
22 | CCOC(=O)C1(CC2CC2)CCN(Cc2cc(Cl)c(O)c(OC)c2)CC1 | -57.1

Row | Compound | hERG current change (%, negative = inhibition) at 10uM [%]
23 | Cc1ccc(CNC(=O)c2ccccc2NC(=O)CN2CC(C)OC(C)C2)cc1 (stereo not shown) | -13.2
24 | CC(=O)Nc1ccc(OCC(O)CN2CCN(S(=O)(=O)c3ccc(NC(C)=O)cc3)CC2)cc1 (stereo not shown) | -8.63
25 | O=C(c1cc(-c2cccs2)nc2ccccc12)N1CCN(S(=O)(=O)c2ccccc2)CC1 | -5.65
26 | COc1cc(NC2=Nc3cccc4cccc2c34)cc(OC)c1OC | 1.72
27 | CCCCCCCNC(=O)C1(CC2CC(c3ccc(Cl)cc3)=NO2)CCN(C(=O)c2ccccc2)CC1 (stereo not shown) | -15.8
28 | COc1ccc2c(c1OC)CN1CCc3cc4c(cc3[C@H]1C2)OCO4 | -1.81
29 | O=C(Cc1ccsc1)N1CCc2c([nH]c3ccccc23)C1c1ccccn1 (stereo not shown) | 4.87
30 | NC(=S)NC1CC2CC1C1C=CCC21 (stereo not shown) | 6.66
31 | Cc1ccc([N+](=O)[O-])c(OCC(O)CNC(C)(C)C)c1.Cl (stereo not shown) | 3.01
32 | O=S(=O)(c1ccc(Oc2ccc(Cl)cc2)c(S(=O)(=O)N2CCCCC2)c1)N1CCCCC1 | -10.1
33 | Cc1nnc(-c2cnn(C)c2N)n1Cc1ccc2c(c1)OCO2 | 5.96
34 | Clc1ccc(OCCn2ccnc2)c(Cl)c1 | -18.9
35 | Cc1ccc(-n2c(CSc3nc(C)cc(C)n3)nnc2SCC(=O)N2CCCC2)cc1 | -8.81
36 | Cc1cccc(N2CCN(S(=O)(=O)c3c(C(=O)N4CCCCC4)c(C)n(C)c3C)CC2)c1C | -9.26
37 | COc1cccc(CN2CC(C(=O)N(C)Cc3ccnc4ccccc34)CCC2=O)c1 (stereo not shown) | -10.2
38 | Cc1cc(/C=C2\SC(=O)N(C)C2=O)c(C)n1-c1ccc(S(N)(=O)=O)cc1 | 13.3
39 | O=C(CSc1nnnn1-c1ccc(O)cc1)Nc1ccc(N2CCOCC2)c(Cl)c1 | -1.58
40 | CCCc1cc(=O)oc2cc(C)cc(OCC(=O)NCc3ccccn3)c12 | -33.7
41 | O=c1[nH]c(=O)n(CCc2ccc(F)cc2)c(O)c1C=NCCCN1CCOCC1 | -17.7
42 | COc1cc2c(cc1OC)C(=O)Cc1ccc3c(c1CN(C)CC2)OCO3 | -54.1
43 | CCCOc1cc(N)ccc1C(=O)OCCN(CC)CC.Cl | -18.9
44 | O=C(NC1CCN(Cc2ccccc2)CC1)c1ccc2c(c1)[nH]c(=O)n2Cc1ccc(F)cc1 | -21.8

Row | Compound | hERG current change (%, negative = inhibition) at 10uM [%]
45 | CCOC(=O)c1csc(N)c1-c1ccc([N+](=O)[O-])cc1 | 6.52
46 | COc1ccc(NC(=O)CN(C)C(=O)c2ccc(N3CCOCC3)c([N+](=O)[O-])c2)cc1 | -46.3
47 | COc1cc(NC(=O)c2ccc3snnc3c2)cc(OC)c1 | 13.5
48 | CCCCN(C)C(=O)C1CCN(C/C(C)=C/c2ccccc2)CC1.O=C(O)C(=O)O | -73.4
49 | O=C(COc1ccccc1Cl)N1CCN(c2ccc(F)cc2)CC1 | -6.04
50 | COc1cc(O)c(C(CCN2CCCC2)c2ccc3c(c2)OCO3)c(OC)c1 (stereo not shown) | -72.5
51 | Cl.O.O=C(c1ccc(F)cc1)C1CCN(CCn2c(=S)[nH]c3ccccc3c2=O)CC1 | -68.9
52 | Cn1c(=O)oc2cc(S(=O)(=O)Nc3cccc([N+](=O)[O-])c3)ccc21 | 4.69
53 | COc1ccc(C(CNC(=O)Nc2ccc(Cl)cc2)N2CCN(C)CC2)cc1 (stereo not shown) | -24.5
54 | COc1ccc(N(C)C(=O)CCS(=O)(=O)c2cccc3nonc23)c(OC)c1 | 1.11
55 | CCN(CC)CCn1c(-c2ccc(C)cc2)nc(=S)c2c1CC(C)(C)OC2 | -0.55
56 | COc1ccc(Cc2nnc(SCC(=O)Nc3ccc(C)cc3C)[nH]c2=O)cc1 | -16.8
57 | C=CCN(CC=C)C(=O)C(=O)c1cc(C)n(-c2ccc([N+](=O)[O-])cc2)c1C | -63.4
58 | CCN(CC)S(=O)(=O)c1ccc(N2CCCCC2)c(NC(=O)c2ccncc2)c1 | -29.5
59 | CC1CC(C)CN(S(=O)(=O)N2CCCC(C(=O)NC(C)c3ccccc3)C2)C1 (stereo not shown) | 3.1
60 | CCOC(=O)c1c([N+](=O)[O-])c(C)[nH]c(=O)c1C#N | 21.1
61 | COc1ccc(N2CCN(c3ccc([N+](=O)[O-])cc3Cl)CC2)cc1 | -12.1
62 | CCOc1ccc(C(=O)Nc2ncn[nH]2)cc1 | 19.1
63 | CCCn1c2ccccc2c2cnn(CC(=O)NCCCN3CCN(c4ccccc4)CC3)c(=O)c21 | -74.2
64 | N#Cc1ccc(Oc2ccc(S(=O)(=O)N3CCCC3)cn2)cc1 | -35.8
65 | CCC(C)C(NC(=O)C1CCC(C)CC1)C(=O)NC(C(=O)OC)C(C)C (stereo not shown) | -0.903
66 | O=C(c1ccc(Cl)cc1)C1CCCN(Cc2cccc3cnccc23)C1 (stereo not shown) | -44.8

Row | Compound | hERG current change (%, negative = inhibition) at 10uM [%]
67 | CCC(CC)C(=O)N1CC(=O)Nc2ccc(F)cc2C1c1ccc(F)cc1 (stereo not shown) | -27.8
68 | CCOc1cc(/C=C2/C(=N)N3N=C(C)SC3=NC2=O)ccc1OS(=O)(=O)c1ccc(C)cc1 | 0.16
69 | CCCCn1c(=O)n(CC(=O)Nc2ccc(C)c(Cl)c2)c(=O)c2c1ncn2Cc1ccco1 | -6.22
70 | CC(C)(C#N)NC(=O)c1ccco1 | 4.37
71 | O=C(NCc1cccnc1)c1cc(Sc2cccc(Cl)c2)nc2ccccc12 | -15.4
72 | O=CN1CCCN(Cc2nc(Cc3ccccc3F)no2)CC1 | 16.1
73 | c1ccc(C[C@H]2CN=C(Nc3ccccc3)N2CC2CCC2)cc1 | -63
74 | O=C(c1ccco1)N1CCN(c2nc3ccccc3c(=O)n2-c2ccccc2)CC1 | -54.9
75 | CCN1CCN(CC2COc3ccccc3O2)CC1.Cl (stereo not shown) | -4.7
76 | FC(F)(F)c1cccc(N2CCN(c3nnnn3-c3ccccc3)CC2)c1 | -25.3
77 | CCN(CC)CCN1C(=O)c2ccccc2NC1c1ccc(Br)cc1 (stereo not shown) | -85.7
78 | O=C(Nc1ccccc1N1CCCC1)c1cccnc1Cl | 4.72
79 | CCC(C)N1C(=O)c2ccccc2C1C(=O)NC1CCCCCC1 (stereo not shown) | 4.45
80 | CCOCCCNCc1cn(-c2ccc(F)cc2F)nc1-c1ccccc1C | -48
81 | O=[N+]([O-])c1ccc(C(=S)N2CCN(Cc3ccccc3)CC2)cc1 | -57.6
82 | Clc1ncnc2scc(-c3ccc(Br)cc3)c12 | 7.97
83 | CC[n+]1c(/C=C/Nc2ccccc2)sc2ccccc21.[I-] | -72.2
84 | Cc1ccc(C2=NS(=O)(=O)N(C)C(C(=O)NCc3ccco3)=C2)cc1 | -58.4
85 | CC1(C)CC2(CC(c3ccccc3)Oc3cc(O)ccc32)NC(=O)N1 (stereo not shown) | 3.54
86 | NC(=S)Nc1cc2ccccc2c2ccccc12 | 6.65
87 | COc1cccc(C(=O)Nc2c3c(nn2-c2ccc([N+](=O)[O-])cc2)CS(=O)(=O)C3)c1 | -53.8
88 | O=C(NC1CS(=O)(=O)CC1NCc1ccco1)c1ccccc1 (stereo not shown) | 2.09
